Results from PubChem BioAssay AID1662 (Broad Institute, 2009).
Screen size: about 300,000 compounds; about 4,000 (1.3%) were called active.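 How the source made its calls: active means mean replicate score, as percent of positive control median, at least 50; inconclusive means mean below 50 but one replicate at or above 50; inactive means mean and every replicate below 50.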 The full list was thinned out, with actives kept by preference.

Experiment: S. pyogenes SKKanGAS growth inhibitors in kanamycin, primary screen, streptokinase expression inhibitor project, SKKanGAS strain, BacTiter-Glo luminescence (AID 1662);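 further: strain carries kanamycin resistance gene driven by streptokinase promoter and grows in 40 µg/ml kanamycin; loss of luminescence reflects streptokinase promoter inhibition or plain growth inhibition; 0% = median of DMSO wells and 100% = positive control at its reference dose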
Settings: 6 h, at 7.5 µM, active compounds read high

inhibition, active:
CC(C)c1ccc2c(c1)c(SC(C)(C)C)c(CC(C)(C)C(=O)O)n2Cc1ccc(Cl)cc1 109%, O=C(NC(Cc1c[nH]c2ccccc12)C(=O)N/N=C/c1ccc(Br)cc1)c1cccs1 (configuration not stated) 66.8%, CC(C)CC[n+]1ccn(C2=C([O-])c3ccccc3C(=O)/C2=N\S(=O)(=O)c2ccccc2)c1 62.6%, COc1ccccc1-c1n[nH]c2c1[C@H](C)CC[C@H]2C(C)C 91.1%, COc1cnc(-c2ccccn2)nc1Oc1ccc(C(C)(C)C)cc1 78.3%, CN1CCN(c2cc3c(cc2F)c(=O)c(C(=O)O)cn3CCF)CC1 66.8%, Cn1c(NC(=O)c2ccccc2)nc2ccccc21 51.2%, COc1ccc(CC(=O)N/N=C/c2cc([N+](=O)[O-])cc(Br)c2O)cc1 61.6%, Cc1ccc(Cl)cc1N1CCN(C(=O)c2cccc3c(=O)c(C)c(-c4ccccc4)oc23)CC1 52.6%, CC(=O)NC(=S)NNC(=O)c1ccc(Br)cc1 79%

inhibition, inactive:
COc1ccc(CCNC(=O)CSc2nc3[nH]ncc3c(=O)n2-c2cccc(C(F)(F)F)c2)cc1OC -2.08%, C=CCn1c(SCC(=O)NCC2CCCO2)nc2sc(C)c(C)c2c1=O (configuration not stated) -1.04%, O=C(NCC(c1ccco1)N1CCc2ccccc2C1)c1ccccc1Cl (configuration not stated) 17.4%, CCOC(=O)c1cc2c(=O)n3ccccc3nc2n(CC(C)C)c1=NC(=O)c1c(-c2c(F)cccc2Cl)noc1C 18.2%, CC(=O)Nc1ccc(-c2csc(NC(=O)Nc3ccccc3)n2)cc1 0.751%, Cc1[nH]n(-c2cccc(Cl)c2)c(=O)c1-c1ccc(Cl)cc1 39.1%, CC(CC(=O)Nc1cc(C(F)(F)F)ccc1Cl)c1ccccc1 (configuration not stated) 24.4%, O=C(CNC(=O)c1ccc(Br)o1)Nc1ccccc1 -5.14%, Cn1cccc1C(C#N)c1ccccc1C#N (configuration not stated) 0.367%, COc1cc2nc(CN(C)Cc3ccc(F)cc3)[nH]c(=O)c2cc1OC 16.4%, CC(=O)Nc1nc2ccccc2n1Cc1ccc(C)cc1 24.3%, Cc1ccc(C(=O)Nc2nc(N)n(-c3ccccc3)n2)cc1 5.73%, Cn1nnc(NC(=S)NC(=O)c2ccccc2)n1 -0.537%, Cc1cc(OC(C)C(=O)NC2CC(C)(C)NC(C)(C)C2)c2c(C)cc(=O)oc2c1 (configuration not stated) 2.79%, Cc1nn(-c2ccccn2)c2c1C(c1ccncc1)C1=C(CC(C)(C)CC1=O)N2 (configuration not stated) -3.06%, CCOC(=O)c1cnc(Nc2nc3ccccc3o2)nc1CSC(=S)N1CCCCC1 30.1%, O=S(=O)(NC1CCCCC1N1CCCCC1)c1ccc(Cl)cc1 (configuration not stated) 1.78%, Cc1ccccc1NC(=O)CSc1nc2ccc(Nc3nc(N4CCOCC4)nc(N4CCOCC4)n3)cc2s1 15.9%, CCOC(=O)C1(Cc2cccc(OC)c2)CCCN(C(=O)CCSC)C1 (configuration not stated) 1.89%, O=C(NCC(=O)N1CCN(c2ccccc2O)CC1)c1ccc2ccccc2c1 11.7%, C[C@H]1CC[C@]2(O[C@@H](CCO)C[C@@H](O)[C@@H]2O)O1 -3.21%, CSc1ncccc1C(=O)NCc1ccccc1Cl -1.26%, CCOCC(=O)Nc1ncc(S(=O)(=O)c2ccc([N+](=O)[O-])cc2)s1 -0.334%, COc1cccc(NC(=O)C2C(c3ccccc3)C2(Cl)Cl)c1 (configuration not stated) 31.8%, CN(C)CCn1c2c(c(SCC(=O)Nc3ccccc3C(F)(F)F)nc1=O)CCCC2 -16.8%, Cc1sc2nc(SCC(N)=O)n(C)c(=O)c2c1C -2.36%, Cc1cc(-c2ccc(C)c(S(=O)(=O)NC(C)Cc3ccco3)c2)on1 (configuration not stated) 2.44%, O=C(Nc1ccc2nc3n(c(=O)c2c1)CCCCC3)c1ccccc1Cl -2.99%, O=C(NCCCN1CCOCC1)c1cc(-c2ccccc2F)no1 26.3%, CCc1ccc(Oc2nc([N+](=O)[O-])nn2C)cc1 2.57%, Cc1ccc2c(c1)c1ncnc(N3CCc4ccccc4C3)c1n2C 47.1%, COc1cccc(CNC(=O)c2nnn(CC(=O)Nc3cc(C)ccc3C)c2N)c1 11%, Cn1c(=O)oc2cc(S(=O)(=O)NCCC(=O)NCc3ccccc3Cl)ccc21 2.05%, O=C(CN1C(=O)S/C(=C\c2ccccc2F)C1=O)NCCCn1ccnc1 2.35%, O=C(c1ccc(OC2CCN(C(=O)c3cccnc3)CC2)cc1)N1CCCCCC1 -5.73%, CC1CCc2[nH]c3ccc(C(=O)N(C)CC(=O)Nc4cccc(F)c4)cc3c2C1 (configuration not stated) -8.76%, Cc1ccc(OCC(=O)NCCCNC(=O)c2ccco2)cc1C 2.37%, CCOc1ccc2nc(NC(=O)CSc3nc4c(c(=O)n(C)c(=O)n4C)n3CC)sc2c1 4.34%, C/C(=N\Nc1nncc2ccccc12)c1ccc(Cl)c([N+](=O)[O-])c1 -1.2%, COC(=O)N/N=C/c1ccc(/C=N/NC(=O)OC)cc1 -10.9%, COc1cc(NS(=O)(=O)c2ccc(N=Cc3c(C)[nH]n(-c4ccccc4)c3=O)cc2)nc(OC)n1 7.41%, CCOC(=O)c1cc(-c2ccc(F)cc2)n(CC(=O)NCc2ccccn2)c1C -1.39%, COc1ccc(C(=NN)c2ccc(OC)cc2)cc1 -9.25%, Cc1ccnc2nc(C(=O)Nc3nnc(-c4ccccc4)o3)nn12 1.08%, CCCc1ccc(OCCNC(=O)c2ccco2)cc1 -5.79%, Cc1ccccc1C(=O)OC1OC(=O)C(Cl)=C1Nc1ccccc1 (configuration not stated) 3.76%, COc1ccc(C(CNC(=O)c2cc3c(s2)CCCC3)N2CCOCC2)cc1 (configuration not stated) -4.29%
